Pf Dd2 inh = Plasmodium falciparum Dd2 growth inhibition | P. falciparum Dd2 growth, SYBR Green, 72 h | Potency, µM (series often up to 28.9 µM), for inactives: top-dose activity, negative = inhibition, actives largely listed as inhibitors | hit rate 4.3% among 120,000; active = well fitted inhibition curve with a large enough effect;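 note: plate controls were DMSO vehicle for no effect and reference drug for full effect; nearly all actives have a fitted effect of over 65% in size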
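Readout: SYBR Green fluorescence, 485 nm excitation, 535 nm emission, after ~16 h lysis at 37C. Before that, Dd2-infected red cells (2.5% hematocrit) grew 72 h with compound, 29 uM top final concentration.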
* = called active by the depositor; i = inactive; [ ] = remark or other dose. The sample as a whole holds a higher share of hits than the screen did. Potency is the fitted concentration of half-maximal effect.

SMILES | Pf Dd2 inh
COc1cccc(C(=O)N[C@@H]2CN(c3ccccn3)C[C@H]2CN(C)C)c1OC | -1.3%
Cc1ccc(-c2cc3c(=O)n(CCNC(=O)c4ccc5cc[nH]c5c4)ccn3n2)cc1C | i
CN(Cc1ccccc1)C(=O)C[C@@H]1c2nc(NC(=O)CC(C)(C)C)sc2C[C@@H]2[C@](C)(CO)[C@H](O)CC[C@]21C | i
Cc1ccccc1C(=O)N1CCC(c2nn(Cc3ccccc3)c(=O)[nH]2)CC1 | -15.6%
CC(C)CCN1CC(Oc2ccc(F)c(F)c2)C1 | 3.4%[44.1 µM]
CC(=O)N1CC2(CCCN2Cc2cccc(C(N)=O)c2)Cc2ccccc21 (centres undefined) | -4.8%
CNC(=O)[C@@H](C1CCCCC1)N1CCC[C@H]1C(=O)N1CCC1 | 28.1%[44.1 µM]
Cc1nc(CN(C)C(=O)c2coc(COc3ccc(F)cc3Cl)n2)cs1 | -11.7%
CCN(CCCNC(=O)c1cc(Nc2ccccc2OC)nc2ccccc12)c1cccc(C)c1 | 11.2µM*
CO[C@H]1C[C@@H](O)C12CCN(C(=O)c1oc(COc3ccccc3)cc1C)CC2 | -17.1%
CC(C)C12CN3CC(C(C)C)(CN(C1)C3c1ccccn1)C2=O (centres undefined) | 8.91µM*
CC1CCC(NC(=O)c2ccc3c(c2)N(Cc2cccc(Cl)c2)C(=O)c2ccccc2S3(=O)=O)CC1 (centres undefined) | 11.2µM*
Cc1noc(-c2cn(C3CCCN(C(=O)c4ccc(C(C)(C)C)cc4)C3)nn2)n1 (centres undefined) | -11.2%
COc1ccc(-c2onc(C)c2C)cc1S(=O)(=O)NCC1CCN(Cc2cc(C)ccc2C)CC1 | 11.2µM*
O=C1CCN(C(=O)Nc2ccccc2)CCCC(c2nc(-c3cccnc3)no2)CCN1 (centres undefined) | -17.1%
O=C1COCCN1C1CCN(Cc2ccsc2)CC1 | 14.7%[44.1 µM]
CNc1cccnc1OC1CCN(S(=O)(=O)Cc2ccccc2)C1 (centres undefined) | -22.7%
CCOC(=O)CNC(=O)c1ccc(CN2C(=O)NC3(CCS(=O)(=O)CC3)C2=O)cc1 | i
CCOC(=O)C1CCN(C(=O)c2nn(-c3ccc(C)cc3)c(=O)c3c2c2ccccc2n3C)CC1 | i
COc1ccc(CCNC(=O)c2cnn(-c3ccc(F)cc3)c2C2CCN(C(=O)OC(C)(C)C)CC2)cc1OC | 7.94µM*
CC(C)(C)NC(=O)N1CCCCCCNC(=O)[C@@H]2C[C@@H](C(=O)N3CCc4ccccc4C3)C[C@@H]21 | 4.47µM*
O=C(c1ccnc(CC2CC(=O)N(c3ccccc3)C2)c1)N1CCCCC1 (centres undefined) | -10.5%
COc1ccc(-c2cc(C(=O)N3CCOCC3)c3c(C4CCCN4)nn(C)c3n2)cc1 (centres undefined) | -26.2%
CCn1nc(C)c(CCC(=O)NC2CCCc3c2[nH]c2c(Cl)cccc32)c1C (centres undefined) | i
CCOc1ccccc1NC(=O)Cn1c(N2CCOCC2)nc(C)cc1=O | -22.6%
SMILES | Pf Dd2 inh
Cc1ccc(C(=O)N2CCc3sc(C(=O)NCc4ccc(F)cc4F)cc3C2)cc1 | -14.3%
Cc1ccc(NC(=O)N2CCC3(CC2)Oc2ccccc2C(=O)N3Cc2ccc(F)cc2)cc1 | 11.2µM*
COc1cccc(N2CC(C(=O)NCC(F)(F)F)NC2=O)c1 (centres undefined) | 2.5%[44.1 µM]
COc1ccccc1N1CCN(C(=O)c2ccc(Nc3nc4ccccc4n4nnnc34)cc2)CC1 | 10µM*
Cc1cc(C(=O)N2CCC3(CC2)C(=O)N(C)c2ccccc23)nn1C | 22.0%
CCOC(=O)C1CCCN(C(=O)c2cc3c(Cl)nc4ccccc4c3s2)C1 (centres undefined) | -16.0%
Cc1ccc(NC(=O)Nc2ccc(C)n(CC(=O)NCCC(C)C)c2=O)cc1 | i
COc1ccc(Nc2ncc3c(n2)CCN(Cc2ccc(Br)s2)C3)c(OC)c1 | 10µM*
COc1ccc(CN2C(=O)[C@@H]3C[C@@H](O)CN3C3(CN(C4CCCC4)C3)C2=O)cc1 | -7.4%[44.1 µM]
Cc1ncccc1C(=O)N1CC(Oc2ccc(-c3nc(-c4ccccc4)no3)cc2)C1 | -25.0%[5.79 µM]
COc1ccc(NC(=O)c2ccc3c(c2)OCCN(c2ccccc2)C3)cn1 | -23.8%[44.1 µM]
Cc1ocnc1C(=O)N1CCC2(CC1)c1nc[nH]c1CCN2S(C)(=O)=O | 11.4%
O=C1CCC2(CCCN(C(=O)c3ccnc(-n4cnnc4)c3)C2)CN1CC1CC1 (centres undefined) | 3.1%
COCC(=O)N1CCC2(CC1)CN(c1ccccc1)C2=O | -4.0%
Cc1cc(C(=O)N2CC[C@H](NS(=O)(=O)c3cccs3)C[C@H]2C(=O)N[C@H](C)C(N)=O)n(C)n1 | 2.6%
Cc1ccc(-n2nc(C)c([C@@H]3C=C[C@@H](NS(=O)(=O)c4cccs4)C3)c2C)cc1Cl | 11.2µM*
COc1cccc(CN2CCc3nn(C)c(=O)n3CC2)c1OC | 40.1%
CC1=C[C@@H](CNC(=O)c2cccnc2)[C@H](C(C)C)C[C@H]1Cc1nc2ccc(F)cc2[nH]1 | i
O=C(Cn1ccn2nc(-c3ccc(F)cc3)c(CO)c2c1=O)N1CCN(c2ccccc2F)CC1 | i
Cc1cccc(C(=O)N2C[C@@H](Oc3ccccc3)C[C@H]2C(=O)NC2CC2)c1 | 3.4%
CCC(CC)C(=O)NC[C@@H]1C=C(C)[C@H](Cc2nc3ccc(C(=O)OC)cc3[nH]2)C[C@H]1C(C)C | -1.4%
NC(=O)c1cccc(CN2CCC3(CC2)Cc2ccccc2N(C(=O)c2ccc(Cl)cc2)C3)c1 | 11.2µM*
O=C(c1ccc(Cn2cncn2)o1)N1CCCCCC1c1nnc(-c2ccccc2)o1 (centres undefined) | i
Cc1ccc(-c2cn3c(n2)sc2cc(C(=O)NC4CCCCCC4)ccc23)cc1 | 0.6%
Cc1ccccc1Cn1nnc2c(=O)[nH]c(C3CCCN(C(=O)c4ccc(F)cc4)C3)nc21 (centres undefined) | -2.8%
SMILES | Pf Dd2 inh
COc1ccc(/C=C/C(=O)Nc2sc3c(c2C(N)=O)CCCC3)cc1 | 4.9%
O=[S+]1([O-])NC2(CCN(Cc3ccncc3)CC2)COc2ccccc21 | 11.0%
CCOc1ccccc1C1NC(=O)N(CC(=O)Nc2cccc(CC)c2)C2=C1C(=O)OC2 (centres undefined) | i
Cc1ccc(-c2nnc(Nc3ccccc3O)c3ccccc23)cc1 | -23.7%
CC[C@H]1CN(S(=O)(=O)c2ccc(OC)cc2)CC[C@H]1CC(=O)NCc1ccc(OC)cc1 | i
COc1ccc(NC(=O)C2(C)CCCc3cnc(Nc4cccnc4)nc32)cc1 (centres undefined) | i
CC(C)c1nc2c(c(-c3ccc(O)cc3)n1)CCN(Cc1cncs1)CC2 | -7.9%
COc1cc2c(cc1OC)C(COc1ccc(C(C)C)cc1)N(C(=O)c1ccc(S(=O)(=O)N3CCCC3)cc1)CC2 (centres undefined) | 12.6µM*
O=C1[C@@H]2C[C@@H](CN2Cc2cccc(Cl)c2)Oc2ccccc2N1CC1CC1 | -10.8%[44.1 µM]
CC1=C[C@@H](CNC(=O)C2CC2)[C@H](C(C)C)C[C@H]1Cc1nc2ncccc2[nH]1 | -5.7%[44.1 µM]
COc1cc(CNCCc2ccccc2C)ccc1OCC(O)CN1CCOCC1 (centres undefined) | 11.2µM*
Cc1cccc(N2CCN(C(=O)C3CCCN(C(=O)c4cccnc4)CCC(=O)NCC3)CC2)c1 (centres undefined) | 5.6%
COc1nccnc1NC1CCN(C(=O)c2ccccc2C)CC1 | i[5.79 µM]
COCCn1c(C)cnc1CC1CCCN(C(=O)c2ccnn2C)C1 (centres undefined) | 7.8%
COCCN(Cc1nc(-c2cc3c(cc2Cl)OCO3)oc1C)C(C)C | -17.4%
CCN(C(=O)c1cc2c(=O)oc3ccccc3c2s1)c1cccc(C(F)(F)F)c1 | -4.2%
O[C@]12CCNC[C@H]1CN(Cc1cccc(N3CCOCC3)c1)CC2 | -4.1%
O=C(Nc1ccc(F)cc1)N1CCC(CCNC(=O)C2(c3ccccc3)CC2)CC1 | i
